# A selection: hits, their analogues and other compounds. The true share with any hit is near 6.3%.
# Mdm2 MdmX PPI: inhibitors of human Mdm2-MdmX association, primary screen, cell-based, luminescence, split luciferase, SaOS-2, uHTS | inhibition, % at 8 µM | SaOS-2 split-luciferase Mdm2/MdmX complementation | actives 3% (n = 330,000) | Protein Mdm4 (Homo sapiens) + E3 ubiquitin-protein ligase Mdm2 (Homo sapiens), …;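 active = inhibition of at least 50% at 8 µM in the primary screen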
# Target sequence (O15151 whole entry, looked up): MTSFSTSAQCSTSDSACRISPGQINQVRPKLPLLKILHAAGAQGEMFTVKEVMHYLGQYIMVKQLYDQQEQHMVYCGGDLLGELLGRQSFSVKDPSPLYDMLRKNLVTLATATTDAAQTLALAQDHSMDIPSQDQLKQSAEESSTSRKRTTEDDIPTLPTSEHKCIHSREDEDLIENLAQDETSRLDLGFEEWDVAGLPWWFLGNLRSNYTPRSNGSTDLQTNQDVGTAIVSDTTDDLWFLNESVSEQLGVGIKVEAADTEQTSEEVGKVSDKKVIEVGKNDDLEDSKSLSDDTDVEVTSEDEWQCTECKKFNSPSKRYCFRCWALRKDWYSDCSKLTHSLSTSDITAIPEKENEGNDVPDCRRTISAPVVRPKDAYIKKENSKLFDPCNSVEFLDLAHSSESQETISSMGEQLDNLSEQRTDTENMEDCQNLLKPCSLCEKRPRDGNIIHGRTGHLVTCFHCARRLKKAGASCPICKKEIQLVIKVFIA
# Target sequence (Q00987 whole entry, looked up): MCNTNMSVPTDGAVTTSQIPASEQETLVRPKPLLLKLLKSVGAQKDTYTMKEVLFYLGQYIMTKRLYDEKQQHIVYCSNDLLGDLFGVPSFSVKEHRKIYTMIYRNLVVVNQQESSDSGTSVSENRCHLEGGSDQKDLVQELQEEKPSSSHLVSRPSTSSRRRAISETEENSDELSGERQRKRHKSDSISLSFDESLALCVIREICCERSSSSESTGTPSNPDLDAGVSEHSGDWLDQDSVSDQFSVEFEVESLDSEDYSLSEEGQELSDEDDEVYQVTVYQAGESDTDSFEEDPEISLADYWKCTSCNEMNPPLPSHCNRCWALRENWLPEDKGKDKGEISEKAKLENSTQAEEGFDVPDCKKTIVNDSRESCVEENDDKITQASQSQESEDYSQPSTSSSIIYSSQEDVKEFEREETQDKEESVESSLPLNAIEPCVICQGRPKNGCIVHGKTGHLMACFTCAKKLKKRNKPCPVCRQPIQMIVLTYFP
# tim10-1 inh: growth inhibitors of tim10-1 mutant yeast, primary screen, luminescence, uHTS | S. cerevisiae tim10-1 ts strain growth, BacTiter-Glo, 24 h | inhibition, % at 20 µM | actives 2.2% (n = 330,000) | AID 463190, 2010;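 active = inhibition of at least 40%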;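 note: mutant grown at 25 °C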
# TIM10 inh: growth inhibitors of isogenic TIM10 control yeast, primary screen, counter-screen for tim10-1 yeast inhibitor project, luminescence, uHTS; AID 463195, 2010; actives 1.4% (n = 330,000); S. cerevisiae TIM10 strain growth, BacTiter-Glo luminescence, 24 h; inhibition, % at 10 µM;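 active = inhibition of 40% or more at the single tested concentration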;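 note: wild-type TIM10 isogenic control strain grown at permissive 25 °C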
# tim23-1 inh: growth inhibitors of tim23-1 mutant yeast, primary screen, luminescence, uHTS. actives 1.3% (n = 330,000). AID 463212, 2010. S. cerevisiae tim23-1 growth, BacTiter-Glo luminescence, 24 h. inhibition, % at 20 µM;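 active = growth inhibition of the mutant yeast at or above 50%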;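 note: temperature-sensitive mutant grown at 25 °C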
# MPTP block: mitochondrial permeability transition pore inhibitors, primary screen, biochemical, isolated mouse mitochondria, absorbance; Ca2+ swelling absorbance, 30 min; inhibition, % at 10 µM; actives 1.4% (n = 360,000);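 active = inhibition of 50% or more, scaled per plate between neutral and stimulator controls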
# Mdm2 MdmX conf: Mdm2-MdmX complex disruptors, retested hits, confirmation, luminescence, single concentration. shares compounds with Mdm2 MdmX PPI. Mdm2-MdmX binding, luminescent assay. inhibition, % at 8 µM. actives 55% (n = 10,000). AID 489028, 2010; in the data active = inhibition above about 40%
# FLuc counter: full-length luciferase signal inhibition, confirmation, counter-screen for Mdm2/MdmX interaction inhibitor project, cell-based, single concentration, SaOS-2. shares compounds with Mdm2 MdmX PPI. SaOS-2 full-length luciferase counterscreen, luminescence. inhibition, % at 8 µM. actives 77% (n = 6,200). AID 504607, 2011;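 active = mean inhibition at 8 µM reaching about 37%, which flags the compound as non-specific, limit read from the data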;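 note: p53-null SaOS-2 cells with luciferase driven by a doxycycline-inducible promoter; compound on cells about two nights before reading with doxycycline added after day one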
# A number is an active result; – = inactive; · = no result shown.
SMILES,Mdm2 MdmX PPI,tim10-1 inh,TIM10 inh,tim23-1 inh,MPTP block,Mdm2 MdmX conf,others
NC(=N\N=CCc1ccccc1)/C(N)=N/N=CCc1ccccc1,·,·,·,·,–,·,
Clc1ccc2nc(N3CCNCC3)nc(-c3ccccc3)c2c1,64,–,–,–,–,–,
CSc1ccc(NC(=O)NCCCN2CCC(Cc3ccccc3)CC2)cc1,61,–,–,–,–,–,
Cc1cc2c(cc1C)N(Cc1ccc(Cl)cc1)C1=NCCCN12,56,–,–,–,–,–,FLuc counter=90
O=C(NCC(c1ccco1)N1CCCC1)c1cc2cc(Cl)ccc2o1 (centres undefined),–,–,–,–,–,·,
Cc1ccc(-c2nc(CSCC(=O)N3CCN(c4ccccn4)CC3)c(C)o2)cc1,–,–,–,–,–,·,
COc1ccccc1N(Cc1ccccc1)S(=O)(=O)c1cccc(C(=O)Nc2cc(C)ccn2)c1,68,–,–,–,–,56,FLuc counter=160
C[C@H](CO)N1C[C@H](C)[C@@H](CN(C)S(=O)(=O)c2cccs2)OCc2cnnn2CCCC1=O,·,·,·,·,–,·,
Cc1cc(NC(=O)CSc2[nH]c(=O)cc(C(F)(F)F)c2C#N)no1,–,–,–,–,–,·,
NC1=NC(=Nc2cccc(Cl)c2)c2ccccc21,51,–,–,–,–,–,
O=[N+]([O-])c1ccc(Oc2ccc(F)cc2)c2ccncc12,60,–,–,–,–,56,FLuc counter=–
Cc1cccc(NC(=S)/N=C(\N)Nc2nc(C)c3ccc(C)cc3n2)c1,59,–,–,–,–,–,FLuc counter=54
CCN(CC)C(=O)C1=C(C)N(CCCOC)C(=O)C(CC(=O)NC2CC2)C1 (centres undefined),·,·,·,·,–,·,
O=C(Cc1csc(Nc2nc(=S)[nH]c3ccccc23)n1)NCc1ccc(Cl)cc1,74,–,–,–,–,–,
CC/C(=C(/CC)c1ccc(O)cc1)c1ccc(O)cc1,54,–,–,–,–,48,FLuc counter=53
COc1ccc2c(-c3ccc(S(N)(=O)=O)cc3)c(-c3ccc(S(C)(=O)=O)cc3)sc2c1,67,–,–,–,–,–,
CCCCCN(C(=O)CCC(=O)OC(C)C(=O)Nc1ccccc1C)c1c(N)n(CCCC)c(=O)[nH]c1=O (centres undefined),·,·,·,·,–,·,
Nc1nc2ncccn2c1-c1ccc(F)c(F)c1,·,·,·,·,–,·,
C/C(=N\NC(=O)c1nnn(-c2nonc2N)c1CSc1ccc(C)cc1)c1ccco1,62,–,–,–,–,–,
Cc1cc(N2CCOCC2)c2c(N)c(Br)cc(C)c2n1,74,–,–,–,–,71,FLuc counter=–
C=CCC[C@@H](Cc1ccc(F)cc1)C(=O)OC[C@@H](Cc1c[nH]c2ccccc12)NC(=O)[C@H](CC=C)CC(=O)N(CCO)Cc1ccccc1,94,–,–,–,–,–,
CC(=O)OCC(=O)C1(O)CCC2C3CCC4C(OC(C)=O)C(=O)CCC4(C)C3C(=O)CC21C (centres undefined),·,·,·,·,–,·,
O=C(CN1C(=O)c2ccccc2S1(=O)=O)c1ccc(F)cc1,83.4,–,–,–,–,68.2,FLuc counter=80.6
O=C(Cc1ccccc1)Nc1ccc(NC(=O)c2cccc(Cl)c2)cc1,–,–,–,–,–,·,
COc1cc2c(cc1NC(=O)COC(=O)[C@@H](NC(=O)c1ccccc1)C(C)C)oc1ccccc12,–,–,–,–,–,·,
SMILES,Mdm2 MdmX PPI,tim10-1 inh,TIM10 inh,tim23-1 inh,MPTP block,Mdm2 MdmX conf,others
Cc1nc2scc(C)n2c(=O)c1S(=O)(=O)Nc1ccc(N2CCN(C(=O)C(C)C)CC2)cc1,–,–,–,–,–,·,
CCOc1ccccc1NC(=O)c1ccc(C(=O)Nc2ccccc2OCC)nc1,91,–,–,–,–,–,
Cc1cc(Oc2ncccc2[N+](=O)[O-])c2cc(Cl)ccc2n1,56,–,–,–,–,–,
CSc1ncc(Cl)c(C(=O)Nc2ccc(C)c(C)c2)n1,–,–,–,–,–,·,
CCC(CC)C(C(=O)NCc1ccccc1)N1CCN(C(=O)C2CCCO2)CC1 (centres undefined),·,·,·,·,–,·,
CCOc1ccc(OCC)c(NC(=O)CN2CCN(c3cccc(C)c3)C(C)C2)c1 (centres undefined),53,–,–,–,–,64,FLuc counter=46
O=C(/C=C/c1c(F)cccc1Cl)c1ccc(F)cc1,–,–,–,–,–,·,
CC(=O)c1nn(-c2cccc(Br)c2)cc1C(=O)c1ccc(Cl)cc1,52.6,–,–,–,–,–,
CCN(CC)CCNC(=O)c1ccc(NC(=O)c2ccc(Cl)c(S(=O)(=O)N3CCCCCC3)c2)cc1,94,–,–,–,–,–,
Cn1nnc2c[n+](CC(=O)c3ccc(Cl)cc3)cc(Br)c21,–,–,–,–,–,·,
COc1ccc(Sc2nc(-c3ccccn3)ncc2OC)cc1,–,–,–,–,–,·,
COC(=O)/C=C1\OCc2cccc(C)c21,·,·,·,·,–,·,
Cc1cccn2c(=O)c3cc(C(=O)NCCC4=CCCCC4)n(C)c3nc12,55,–,–,–,–,–,
COc1cc(Br)cc(/C=N/NC(=O)Cc2ccc(C(F)(F)F)cc2[N+](=O)[O-])c1O,52,–,–,–,–,70,FLuc counter=–
COC(=O)[C@@]12C[C@@H](CC(=O)NCCc3ccccc3OC)C(=O)N(Cc3ccccc3)C1=CCC(C)(C)C2,·,·,·,·,–,·,
COc1ccc(/C=N/NC(=O)c2cccc([N+](=O)[O-])c2)c2ccccc12,86,–,–,–,–,–,
O=C(CCN1CCCO1)N1CCCC(Nc2cccc(F)c2)C1 (centres undefined),·,·,·,·,–,·,
Cc1nc2ccc(C(=O)Nc3ccc4c(c3)OCC(=O)N4)cn2c1N(C)C(=O)CCc1ccccc1,·,·,·,·,–,·,
CC1(C(=O)NS(=O)(=O)c2ccccc2C(F)(F)F)CCN1C(=O)CCc1ccccc1 (centres undefined),·,·,·,·,–,·,
Oc1ccc(CCc2ccccn2)cc1,·,·,·,·,–,·,
O=C(Nc1ccc2oc(=O)ccc2c1)c1cc2ccccc2o1,–,–,–,–,–,·,
O=c1[nH]c(N/N=C/c2ccccc2Br)nnc1-c1ccccc1,–,–,–,–,–,·,
O=C(Nc1ccc(NC(=O)c2sc3ccccc3c2Cl)cc1Cl)c1ccco1,89,–,–,–,–,–,
Cc1cc(C)cc(SCc2noc(C(=O)NCCN(C)C)c2C(=O)NCCN(C)C)c1,89,–,–,–,–,47,FLuc counter=49
O=C(NC(c1ccc(Cl)cc1)c1ccccn1)C1CCN(CCOc2ccc(Cl)cc2Cl)CC1 (centres undefined),·,·,·,·,–,·,
